Measurements reported in ChEMBL document CHEMBL3988442, “University of Dundee, Small-Polar-MMV Screening Library” (2021).
Hit rate of the full screen: of about 69,000 compounds, about 1,000 (1.4%) showed an effect of 50% or more. The sample holds strong results, similar compounds and a random draw of the others, so the mix is not that of the screen.

Test system: Leishmania donovani
Experiment: Leishmania intramacrophage assay
Type: functional, organism-based
Design: scale not given: in the data most compounds retested in dose-response had high values

Row | SMILES | Percent Effect (30.3 µM, […]) [%] | Percent Effect (30 µM, 30.03 µM) [%]
1 | O=C(O)C(F)(F)F.O=C(c1cscn1)N1CCCC2(CCN2Cc2cccc(F)c2)C1 (stereo not drawn) | 40.36 | –
2 | Cc1c(C)n(Cc2ccccn2)c2nc3c(c(N)c12)CCCCC3 | 38.18 | –
3 | CC(C)[C@H]1CN(CCCO)C[C@@H]1NC(=O)CCC(F)(F)F | -10.59 | –
4 | Cc1ccc2c(n1)N(CCN(C)C)CCN(C(=O)c1ccc[nH]1)C2.O=C(O)C(F)(F)F.O=C(O)C(F)(F)F | – | 20.64
5 | CCCC(C(=O)NC1CCN(S(C)(=O)=O)CC1)n1cccc1 (stereo not drawn) | 18.03 | –
6 | Cc1nc2c(c(NCCc3nc4c(s3)CCCC4)n1)CCNCC2 | 49.04 | –
7 | CCc1c(C(=O)N2CCN(C)[C@@H]3CS(=O)(=O)C[C@@H]32)[nH]c2ccccc12 | -15.51 | –
8 | Cc1ccnc(N2CCC(NCCOc3ccccc3)CC2)n1 | 18.71 | –
9 | CCO[C@@H]1CO[C@@]2(CCCN(C(=O)c3ccc(OC)c(F)c3)C2)C1 | – | 6.334
10 | Cc1noc(C)c1CN1CCOCC12CCN(c1cnccn1)CC2.O=C(O)C(F)(F)F | 60.72 | –
11 | Cc1cnc(CN2CCN(c3nc(C)cs3)C(C)C2)cn1 (stereo not drawn) | -40.38 | –
12 | Cc1nn(CCC#N)c(C)c1[C@@H]1C=C[C@@H](NCc2ccc(F)cc2)C1 | 101.5 | –
13 | CCOCC1CN(C(=O)Cc2ccsc2)Cc2ccnn2C1.O=C(O)C(F)(F)F (stereo not drawn) | 51.92 | –
14 | N#Cc1ccc(CN2C(=O)c3ccccc3CS2(=O)=O)cc1 | -16.87 | –
15 | COc1ccc(C(C)NCc2ccnn2C)cc1Cn1cccn1 (stereo not drawn) | 30.62 | –
16 | Cc1ccccc1CC1(C(=O)O)CCCN(c2ncnc3[nH]ccc23)C1 (stereo not drawn) | -3.526 | –
17 | O=C(NCCOc1ccc2c(c1)OCO2)C1CC(=O)N(CC2CC2)C1 (stereo not drawn) | – | 11.04
18 | O=C(O)C(F)(F)F.O=C([C@H]1CN(CCc2ccccc2)C[C@H]2OCC[C@@H]12)N1CCCO1 | – | 22.49
19 | CSCC1CCN(C(=O)c2ccccc2NCc2cccnc2)C1 (stereo not drawn) | -38.07 | –
20 | CCCOc1ccccc1CCCNc1ncnc2oc(C)nc12 | 83.62 | –
21 | O=C(c1nc(N2CCCC2)ncc1Cl)N1CCN(Cc2ccsc2)CC1 | 1.991 | –
22 | Clc1ccccc1-c1cc(CNc2ncnc3c2CCNCC3)no1 | 94.85 | –
23 | COc1cccc(OC)c1C(=O)N1C[C@@H](CN(C)C)[C@@H](CO)C1 | -22.82 | –
24 | CCC(=O)c1ccccc1NN1c2ccccc2C(=O)C1(C)OC (stereo not drawn) | 62.96 | –
25 | Cc1ccc(C2CCCN2S(=O)(=O)N(C)Cc2cnn(C)c2)o1 (stereo not drawn) | -0.6676 | –
26 | Cc1cc(Nc2ncccn2)nc(C2CCCN(CCO)C2)n1 (stereo not drawn) | 24.35 | –
27 | CNC(=O)C1Cc2ccccc2CN1CCC#N (stereo not drawn) | 1.919 | –
28 | CS(=O)(=O)N1CCC[C@]2(C[C@@H](Oc3ncccc3F)CO2)C1.O=C(O)C(F)(F)F | – | 22.25
